Records with an inconclusive call do not appear. A call without a number means that no potency is given here. The source made the active and inactive calls. The call rests on the fitted dose curve; in most records, active means well fitted activation curve with a large enough effect in the repeat runs; inconclusive means weak or mixed curves; inactive means flat fitted curve, though single readings scatter.
The compounds below were run against Nuclear receptor subfamily 1 group I member 2 (Homo sapiens) (UniProt O75469) (assay: Human pregnane X receptor (PXR) activation by small molecules, qHTS assay (AID 1346985; further: nearly all actives have a fitted effect of over 40% in size)). Conditions: DPX-2 HepG2 CYP3A4-luciferase, 24 h; series mostly up to 38.3 µM.
Text: National Center for Advancing Translational Sciences [NCATS]
NIH Chemical Genomics Center [NCGC]
U.S. Environmental Protection Agency [EPA]
National Institutes of Environmental Health Sciences [NIEHS]
National Toxicology Program [NTP]
The Pregnane X receptor (PXR), a ligand activated nuclear receptor plays a critical role in the regulation of genes involved in drug metabolism and transporters. Activation of PXR may be involved in the unwanted adverse drug-drug interactions. […] Therefore, identification of compounds with the potential for PXR activation can be of importance in improving the efficacy of drugs with less toxicity and avoiding drug-drug interactions.
DPX-2 (Puracyp, Inc.) cell lines, used for screening against human PXR activation has HepG2 cells co-transfected with a PXR response element and a luciferase construct containing CYP3A4 promoter. Increase in luciferase activity can be used to identify the compounds that activate the PXR pathway.
DPX-2 cells were dispensed at 2,000 cells per well in 5uL of assay medium into white, solid-bottom 1536-well plates using a Multidrop Combi dispenser (Thermo Scientific). The assay plates were incubated at 37C for 5hr before transferring 23nL of test compounds dissolved in DMSO and positive control via Pintool station (Wako). The assay plates were incubated at 37C for 24hr. Then 5ul One-Glo assay reagent (Promega) was added to each plate by a Flying Reagent Dispenser (FRD, Aurora Discovery) and following 30 min incubation at room temperature, luciferase activity was quantified on a ViewLux plate reader (Perkin Elmer).
Potency means the concentration at half of the fitted maximal effect.

| Compound | Potency |
| --- | --- |
| CN=C(N)NCCC[C@H](N)C(=O)O | inactive |
| CC(=O)Nc1ccc(OC(C)=O)cc1 | inactive |
| O=C(O)COc1ccc(C(=O)c2cccs2)c(Cl)c1Cl | inactive |
| CCCCCCCCCCCC[n+]1ccc2ccccc2c1 | inactive |
| CC1=C(/C=C/C(C)=C/C=C/C(C)=C/C=C/C=C(C)/C=C/C=C(C)/C=C/C2=C(C)CCCC2(C)C)C(C)(C)CCC1 | inactive |
| CC(C)OC(=O)Nc1ccc2nc(-c3cscn3)[nH]c2c1 | 5.01 µM (active) |
| NC(=O)C1c2ccccc2CCc2ccccc21 | inactive |
| O=C1c2ccccc2CN2C(=O)c3ccccc3CN12 | inactive |
| O=P(O)(O)CP(=O)(O)O | inactive |
| CC(C)(Oc1ccc(C2CCCc3ccccc32)cc1)C(=O)O (stereo not given) | inactive |
| C=CC1=C(C(=O)O)N2C(=O)[C@@H](NC(=O)/C(=N\O)c3csc(N)n3)[C@H]2SC1 (stereo in doubt) | inactive |
| O=C1C2CC3CC1CC(O)(C3)C2 | inactive |
| COc1c(O)cc2c(c1O)[C@@H]1O[C@H](CO)[C@@H](O)[C@H](O)[C@H]1OC2=O | inactive |
| CN(C/C=C/c1ccccc1)Cc1cccc2ccccc12 | inactive |
| COc1cc2c(cc1OC)[C@@H](Cc1cc(OC)c(OC)c(OC)c1)[N+](C)(CCCOC(=O)CC/C=C/CCC(=O)OCCC[N+]1(C)CCc3cc(OC)c(OC)cc3[C@H]1Cc1cc(OC)c(OC)c(OC)c1)CC2 (stereo not given in full) | inactive |
| CO/N=C(\C(=O)N[C@@H]1C(=O)N2C(C(=O)O)=C(COC(C)=O)CS[C@H]12)c1csc(N)n1 (stereo in doubt) | inactive |
| COC1=C(OC)C(=O)C(C/C=C(\C)CC/C=C(\C)CC/C=C(\C)CC/C=C(\C)CC/C=C(\C)CC/C=C(\C)CC/C=C(\C)CC/C=C(\C)CC/C=C(\C)CCC=C(C)C)=C(C)C1=O | inactive |
| C/C=C/C1=C(C(=O)O)N2C(=O)[C@@H](NC(=O)[C@H](N)c3ccc(O)cc3)[C@H]2SC1 | inactive |
| CCN(CC)C(=O)[C@]1(c2ccccc2)C[C@@H]1CN | inactive |
| O=C1CC[C@@H](C(=O)N[C@H]2C[C@@H]2c2ccccc2)N1 | inactive |

| Compound | Potency |
| --- | --- |
| CCN(CC)CCOC[C@H]1O[C@@H](O)[C@H](OCCN(CC)CC)[C@@H](O)[C@@H]1O | inactive |
| CS(=O)(=O)c1ccc([C@@H](O)[C@@H](COC(=O)CN)NC(=O)C(Cl)Cl)cc1 | inactive |
| CC(C)C[C@H](NC(=O)[C@@H](COC(C)(C)C)NC(=O)[C@H](Cc1ccc(O)cc1)NC(=O)[C@H](CO)NC(=O)[C@H](Cc1c[nH]c2ccccc12)NC(=O)[C@H](Cc1cnc[nH]1)NC(=O)[C@@H]1CCC(=O)N1)C(=O)N[C@@H](CCCN=C(N)N)C(=O)N1CCC[C@H]1C(=O)NNC(N)=O | inactive |
| CC(C)=CCC/C(C)=C/CC/C(C)=C/CC/C(C)=C/CC1=C(C)C(=O)c2ccccc2C1=O | inactive |
| COc1cc(/C=C/C(=O)CC(=O)/C=C/c2ccc(O)c(OC)c2)ccc1O | inactive |
| C[C@@H]1O[C@@H](OC[C@H]2O[C@@H](Oc3c(-c4ccc(OCCO)c(OCCO)c4)oc4cc(OCCO)cc(O)c4c3=O)[C@H](O)[C@@H](O)[C@@H]2O)[C@H](O)[C@H](O)[C@H]1O | inactive |
| CO/N=C(\C(=O)N[C@@H]1C(=O)N2C(C(=O)O)=C(CSc3cnns3)CS[C@H]12)c1csc(N)n1 | inactive |
| CCOC(=O)[C@H](CCc1ccccc1)N[C@@H](C)C(=O)N1[C@H](C(=O)O)C[C@H]2CCCC[C@@H]21 | inactive |
| O=C(O)COc1ccccc1/C=N/NC(=O)c1ccncc1 | inactive |
| CO[C@H]1C[C@H](O[C@H]2[C@H](C)[C@@H](O[C@@H]3O[C@H](C)C[C@H](N(C)C)[C@H]3O)[C@@H](C)C[C@]3(CO3)C(=O)[C@H](C)[C@@H](O)[C@@H](C)[C@@H](C)OC(=O)[C@@H]2C)O[C@@H](C)[C@@H]1O | inactive |
| CC/C(=C(/CC)c1ccc(OP(=O)(O)O)cc1)c1ccc(OP(=O)(O)O)cc1 | inactive |
| CCC(NC(C)C)C(O)c1ccc(O)c(O)c1 (stereo not given) | inactive |
| FC(F)(F)C(F)(F)C(F)(F)C(F)(F)C(F)(F)F | inactive |
| CC1(C)C[C@@H]1C(=O)N/C(=C\CCCCSC[C@H](N)C(=O)O)C(=O)O | inactive |
| C=CC[N+]1([C@H]2C[C@H]3[C@@H]4CC[C@H]5C[C@H](O)[C@@H](N6CCOCC6)C[C@]5(C)[C@H]4CC[C@]3(C)[C@H]2OC(C)=O)CCCC1 | inactive |
| CCCC(CCC)C(=O)OC1C[C@H]2CC[C@@H](C1)[N+]2(C)C (stereo not given in full) | inactive |
| CC(C)C[C@@H](NC(=O)[C@@H](O)[C@H](N)Cc1ccccc1)C(=O)O | inactive |
| CC12CCC(C[N+](C)(CCC[N+](C)(C)C)C1)C2(C)C (stereo not given) | inactive |
| CC(=O)Oc1cc(C(F)(F)F)ccc1C(=O)O | inactive |
| O=C(O)Cc1nn(Cc2ccc(Br)cc2F)c(=O)c2ccccc12 | inactive |
